SENP8 block-1 – SENP8 protease inhibitors, primary screen, biochemical, luminescence | purified SENP8, Z-RLRGG-aminoluciferin cleavage | hit rate 1.2% among 330,000 | Sentrin-specific protease 8 (Homo sapiens), Q96LD8 | inhibition, % at 10 µM; in the data active = inhibition above about 50%
HSP90 refold inh – HSP90 inhibitors, primary screen, cell lysate, luminescence; hit rate 0.91% among 290,000; inhibition, % at 5.6 µM; Rabbit reticulocyte lysate, luciferase refolding luminescence, 3 h; AID 1789, 2009;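 active = inhibition above the screen-wide mean plus 3 SD, computed separately per campaign, cut at about 16% in these data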;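 note: 0% = DMSO wells and 100% = 60 µM geldanamycin wells; inhibitors lower the luminescence because luciferase stays unfolded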
Platelet DG rel – inhibitors of platelet dense granule secretion, primary screen, cell-based, MLPCN, human platelets; human platelet-rich plasma, SFLLRN dense granule ATP release, luminescence; inhibition, %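 (compounds screened at 7.5 µM in platelet-rich plasma)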; hit rate 0.22% among 300,000; AID 1663, 2009;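 active = mean replicate score, as percent of positive control, at or above 50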
SENP6 block – SENP6 protease inhibitors, primary screen, biochemical, luminescence, uHTS; Sentrin-specific protease 6 (Homo sapiens), Q9GZR1; inhibition, % at 10 µM; AID 2599, 2010; Recombinant SENP6 catalytic domain, aminoluciferin luminescence; hit rate 1.8% among 330,000;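 active = inhibition above about 50% at the single tested dose, limit read from the data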;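 note: plate controls were DMSO wells with enzyme for no effect and DMSO wells lacking enzyme for full effect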
Target sequence (Q9GZR1 628-1112 limits assumed): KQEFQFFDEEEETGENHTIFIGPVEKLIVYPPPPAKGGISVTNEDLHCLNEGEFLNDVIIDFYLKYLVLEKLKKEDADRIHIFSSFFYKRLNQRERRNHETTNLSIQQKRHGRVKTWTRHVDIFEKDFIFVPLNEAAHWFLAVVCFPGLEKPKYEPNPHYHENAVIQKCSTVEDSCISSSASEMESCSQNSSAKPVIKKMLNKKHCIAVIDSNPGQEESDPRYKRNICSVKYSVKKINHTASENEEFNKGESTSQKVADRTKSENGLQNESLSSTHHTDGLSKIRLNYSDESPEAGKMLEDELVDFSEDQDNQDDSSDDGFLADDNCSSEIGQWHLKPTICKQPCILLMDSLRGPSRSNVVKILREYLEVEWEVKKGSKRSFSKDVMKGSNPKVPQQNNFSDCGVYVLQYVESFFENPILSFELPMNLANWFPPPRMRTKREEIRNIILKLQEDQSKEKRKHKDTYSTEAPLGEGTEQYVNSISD
SENP7 block – SENP7 protease inhibitors, primary screen, biochemical, luminescence, uHTS. inhibition, % at 5 µM. Sentrin-specific protease 7 (Homo sapiens), Q9BQF6. AID 434973, 2010. recombinant SENP7, Z-RLRGG-aminoluciferin luminescence, 40 min. hit rate 1.5% among 330,000;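 active = inhibition above about 50% at the single test dose, limit read from the data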;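 note: plate controls were DMSO with enzyme for no effect and no enzyme buffer wells for full effect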
SENP8 block-2 – human SENP8 protease inhibitors, primary screen, biochemical, fluorescence, Nedd8 protein substrate, uHTS; Sentrin-specific protease 8 (Homo sapiens), Q96LD8; hit rate 0.64% among 360,000; inhibition, % at 20 µM; recombinant SENP8; AID 602440, 2012; in the data active = inhibition mostly above about 40%, no sharp cut-off; inactive = mostly below about 27%
SENP8 conf – SENP8 protease inhibitors, retest, confirmation, biochemical, luminescence, single concentration | shares compounds with SENP7 block | Recombinant SENP8, Z-RLRGG-aminoluciferin luminescence, 60 min | inhibition, % at 12.5 µM | hit rate 40% among 6,200 | AID 488912, 2010;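 active = mean inhibition across replicates above about 50%, limit read from the data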
SENP6 conf – SENP6 protease inhibitors, confirmation, biochemical, luminescence, single concentration; shares compounds with SENP7 block; inhibition, % at 12.5 µM; recombinant SENP6, Z-RLRGG-aminoluciferin luminescence; hit rate 58% among 6,200
SENP7 confirm – SENP7 protease inhibitors, retest, confirmation, biochemical, luminescence, single concentration | AID 488917, 2010 | hit rate 69% among 6,200 | recombinant SENP7, Z-RLRGG-aminoluciferin luminescence, 40 min | inhibition, % at 12.5 µM | shares compounds with SENP7 block
Casp3 select – caspase-3 protease inhibitors, confirmation, selectivity assay for SENP inhibitor project, biochemical, single concentration | shares compounds with SENP7 block | inhibition, % at 12.5 µM | purified caspase-3, Z-DEVD-aminoluciferin luminescence, 60 min | AID 488918, 2010 | hit rate 60% among 6,200;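 active = mean inhibition above about 50%, limit read from the data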;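 note: plate controls were enzyme with DMSO for no effect and wells without caspase-3 for full effect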
SENP luc ctr – counter-screen for SENP inhibitors: luminescence interference; hit rate 39% among 6,200; shares compounds with SENP7 block; inhibition, % at 12.5 µM; Pre-incubated SENP8/Z-RLRGG-aminoluciferin, luciferase luminescence interference;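 active = mean inhibition above about 50% when retested at one dose, limit read from the data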;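 note: plate controls were DMSO wells with completed reaction for no effect and substrate without enzyme for full effect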
* = called active by the depositor; x = no result shown. An excerpt weighted towards active compounds, which were near 2.8% of everything screened.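 Rule for the calls, unless noted: active = mean inhibition above about 50% in the one-dose retest (limit read from the data); inactive = the rest.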

SMILES	SENP8 block-1	HSP90 refold inh	Platelet DG rel	SENP6 block	SENP7 block	SENP8 block-2	SENP8 conf	SENP6 conf	SENP7 confirm	Casp3 select	SENP luc ctr
CCN(CC)C(=O)COc1ccc(-c2ccccc2)cc1	46	0	22	70*	60*	22	55*	55*	82*	73*	66*
CN(C)S(=O)(=O)n1cnc(C(CCO)c2ncn(S(=O)(=O)N(C)C)c2CCCO)c1 (stereo not given)	12	x	x	2	2	19	x	x	x	x	x
N#Cc1ccc(CSc2ccc(S(=O)(=O)N3CCCCCC3)cn2)cc1	7	x	x	-1	-4	10	x	x	x	x	x
COc1ccc(CNC(=O)c2ccc(S(=O)(=O)NCc3ccco3)cc2)cc1	-10	x	x	-15	-6	5	x	x	x	x	x
COc1cccc2sc(Nc3nnc(-c4cccs4)o3)nc12	84*	4	1	92*	73*	-255	84*	84*	97*	83*	55*
O=C1C(NS(=O)(=O)c2cccs2)=C(N2CCN(Cc3ccccc3)CC2)C(=O)c2ccccc21	22	0	10	44	14	33	x	x	x	x	x
COCCNC(=O)c1ccc(N2CC3CC(C2)c2cccc(=O)n2C3)c(NC(=O)c2ccccc2Cl)c1 (stereo not given)	x	x	x	x	x	0	x	x	x	x	x
Fc1cccc(NC(=S)N2CCc3ccccc32)c1	10	-1	x	57*	2	6	12	2	10	3	17
COc1ccc(Nc2ncccc2C(=O)O)cc1	16	5	8	57*	42	23	38	34	76*	81*	63*
CC1(C)CC(=O)c2c(O)cc(O)cc2O1	2	0	-3	-8	4	11	x	x	x	x	x
O=C(Nc1cccc(F)c1)Nc1ccc2c(c1)CCC2	-33	-5	3	63*	72*	8	-13	-29	78*	29	18
O=[N+]([O-])c1ccc(S(=O)(=O)N/N=C/c2ccc3c(c2)OCO3)cc1	3	-1	-12	-5	-3	12	x	x	x	x	x
O=C(Nc1ccc(C(=O)N2CCCC2)cc1)c1ccccc1F	58*	1	28	69*	77*	5	66*	68*	91*	93*	78*
Cc1cc(=O)oc2cc(NC(=O)c3ccccc3C(=O)O)ccc12	-3	6	-18	1	-3	-289	x	x	x	x	x
COc1ccccc1C(=O)NCCn1cc(SCC(=O)NCC2CCCO2)c2ccccc21 (stereo not given)	-5	1	1	-10	-5	14	x	x	x	x	x
O=C(N/N=C/c1cccc(NC(=O)c2ccc(Cl)cc2)c1)c1cccc(O)c1	-15	8	-7	20	-3	13	x	x	x	x	x
CC(CSC(=O)c1ccccc1)C(=O)N1c2ccccc2CC1C(=O)O (stereo not given)	x	x	x	x	x	-15	x	x	x	x	x
COC(=O)c1ccc(OCC(=O)c2ccccc2)cc1	26	1	14	35	57*	14	52*	51*	84*	73*	62*
Cc1ccc(S(=O)(=O)N2C(=O)CCC2C(=O)O/N=C(\N)c2ccc([N+](=O)[O-])cc2)cc1 (stereo not given)	13	4	-5	-5	1	0	x	x	x	x	x
CC(C)=CCC1=C(OCC(=O)O)C(=O)c2ccccc2C1=O	76*	5	-1	-17	36	72*	80*	87*	65*	10	9
Cc1ccsc1/C=N/n1cnc2sc(C)c(C)c2c1=O	43	-5	-3	70*	46	21	23	20	22	29	8
Cc1ccc(OCCCCN2CCCCC2)cc1	-5	3	8	-19	-17	2	x	x	x	x	x
c1ccc(-c2noc(-c3ccc4ccccc4c3)n2)cc1	90*	13	17	92*	98*	-25	12	9	2	43	4
CCCCC1C(=O)N(c2ccccc2)N(c2ccccc2)C1=O	5	3	-11	7	1	1	x	x	x	x	x
N#Cc1ccsc1NC(=O)CSc1nnnn1-c1ccc(O)cc1	35	4	2	52*	18	10	33	25	61*	34	33
SMILES	SENP8 block-1	HSP90 refold inh	Platelet DG rel	SENP6 block	SENP7 block	SENP8 block-2	SENP8 conf	SENP6 conf	SENP7 confirm	Casp3 select	SENP luc ctr
Cc1ccc(-c2nc(N=Nc3ccc(O)cc3)n[nH]2)cc1	3	-4	-8	11	1	25	x	x	x	x	x
C=CCN1C(=O)CS/C1=N\N=C\c1cccc([N+](=O)[O-])c1	-3	1	1	-15	-1	12	x	x	x	x	x
CCCCN1C(=O)C(CC(=O)NCc2ccco2)CC(C(=O)N2CCCCCC2)=C1C (stereo not given)	x	x	x	x	x	15	x	x	x	x	x
O=C(Nc1ccnn1C1CCN(C(=O)CCc2ccc(F)cc2)CC1)C1CCOC1 (stereo not given)	1	-4	-12	-2	6	-3	x	x	x	x	x
O=C(Nc1ccccc1)Nc1ccc(C(=O)N2CCOCC2)cc1	61*	9	21	59*	82*	19	81*	81*	97*	93*	82*
CCc1sc(C(=O)Nc2cccnc2)cc1Br	60*	-1	-9	84*	79*	14	0	67*	91*	64*	72*
COc1cc(OC)cc(C(=O)Nc2ccc3c(c2)OCCO3)c1	92*	-1	47	98*	96*	14	-4	95*	102*	96*	95*

Screening data as filed in PubChem BioAssay.
